# The supplement of paper PMC11732987, “Enantioselective OTUD7B fragment discovery through chemoproteomics screening and high-throughput optimisation” (Communications Chemistry, 2025)
# Values without a mark were called inactive.
# Experiments:
# Test in all cases: log2 ratio of Biotin-Ahx-Ub-VS probe labelling (fragment/DMSO); higher = less target engagement (more negative = stronger competition), active = hit call of the paper (q ≤ 0.05, log2 ratio ≤ -1)
# Settings in all cases: compound concentration: 200 uM; treatment time: 3 h
# [1] = biological target: T1, ALG13 (UniProt Q9NP73)
# T1 sequence (whole entry): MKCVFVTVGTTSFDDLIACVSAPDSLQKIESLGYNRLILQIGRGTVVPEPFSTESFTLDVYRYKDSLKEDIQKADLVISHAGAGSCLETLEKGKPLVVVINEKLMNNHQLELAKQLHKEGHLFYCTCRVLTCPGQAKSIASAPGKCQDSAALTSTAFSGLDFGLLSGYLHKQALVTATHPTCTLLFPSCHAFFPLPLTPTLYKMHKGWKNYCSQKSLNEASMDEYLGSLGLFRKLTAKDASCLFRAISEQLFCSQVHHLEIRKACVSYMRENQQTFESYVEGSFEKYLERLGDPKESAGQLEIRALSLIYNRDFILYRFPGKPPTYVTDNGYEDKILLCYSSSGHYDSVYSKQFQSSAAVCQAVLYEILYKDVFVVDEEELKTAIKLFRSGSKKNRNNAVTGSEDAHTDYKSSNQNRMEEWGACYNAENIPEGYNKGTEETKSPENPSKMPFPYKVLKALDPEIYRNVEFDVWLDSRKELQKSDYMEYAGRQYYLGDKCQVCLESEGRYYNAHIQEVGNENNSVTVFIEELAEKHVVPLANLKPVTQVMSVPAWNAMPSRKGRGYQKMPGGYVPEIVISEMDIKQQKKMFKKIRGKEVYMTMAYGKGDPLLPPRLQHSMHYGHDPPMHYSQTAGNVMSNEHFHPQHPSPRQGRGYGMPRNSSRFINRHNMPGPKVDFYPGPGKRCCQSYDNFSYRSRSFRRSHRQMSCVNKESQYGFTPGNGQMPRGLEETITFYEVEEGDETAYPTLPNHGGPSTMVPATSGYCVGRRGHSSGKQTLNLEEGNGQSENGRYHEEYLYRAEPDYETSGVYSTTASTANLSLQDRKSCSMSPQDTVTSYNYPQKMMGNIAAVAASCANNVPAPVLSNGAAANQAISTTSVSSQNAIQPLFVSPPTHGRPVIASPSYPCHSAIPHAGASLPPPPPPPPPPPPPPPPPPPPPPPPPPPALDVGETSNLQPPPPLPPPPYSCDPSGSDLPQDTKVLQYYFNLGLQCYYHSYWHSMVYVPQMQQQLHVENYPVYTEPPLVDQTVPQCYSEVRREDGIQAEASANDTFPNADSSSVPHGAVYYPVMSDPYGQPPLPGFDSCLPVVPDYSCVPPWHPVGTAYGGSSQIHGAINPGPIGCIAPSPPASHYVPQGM
# Method in brief: (§1)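 Lysate from HEK293T cells, 495 µg per sample in Tris/CHAPS/IGEPAL buffer with protease inhibitors, was treated for 3 h in triplicate with fragment at 200 µM or vehicle. Biotin-Ahx-Ub-VS was next added at 0.5 µM final for 1 h. The labelled DUBs were enriched with NeutrAvidin, digested with LysC and trypsin, and run by diaPASEF LC-MS/MS, with values given as average log2 fragment/vehicle ratios by unpaired t-test on global-median-normalised Spectronaut quantities of proteins with ≥2 unique peptides.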
# [2] = biological target: ATXN3 (UniProt P54252)
# Method in brief: as §1
# [3] = biological target: T2, BAP1 (UniProt Q92560)
# T2 sequence (whole entry): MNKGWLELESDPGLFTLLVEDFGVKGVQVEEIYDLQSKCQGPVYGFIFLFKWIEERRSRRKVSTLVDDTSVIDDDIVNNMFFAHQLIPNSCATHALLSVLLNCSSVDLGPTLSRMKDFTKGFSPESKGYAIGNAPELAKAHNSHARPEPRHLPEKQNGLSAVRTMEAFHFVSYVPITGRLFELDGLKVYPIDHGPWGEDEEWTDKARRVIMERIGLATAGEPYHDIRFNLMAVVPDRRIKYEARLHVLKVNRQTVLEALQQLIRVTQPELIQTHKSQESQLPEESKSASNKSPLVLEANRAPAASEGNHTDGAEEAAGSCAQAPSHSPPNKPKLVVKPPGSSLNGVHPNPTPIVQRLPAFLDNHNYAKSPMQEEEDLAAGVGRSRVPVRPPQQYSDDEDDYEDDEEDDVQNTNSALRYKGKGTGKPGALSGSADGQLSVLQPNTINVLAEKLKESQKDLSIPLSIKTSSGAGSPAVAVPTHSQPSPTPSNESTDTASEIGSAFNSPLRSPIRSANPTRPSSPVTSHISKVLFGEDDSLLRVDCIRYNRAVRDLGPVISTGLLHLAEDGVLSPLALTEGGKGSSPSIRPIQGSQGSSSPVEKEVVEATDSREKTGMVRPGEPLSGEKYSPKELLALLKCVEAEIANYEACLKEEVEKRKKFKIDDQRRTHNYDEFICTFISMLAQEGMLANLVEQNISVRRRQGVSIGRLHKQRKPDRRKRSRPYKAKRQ
# Method in brief: as §1
# [4] = biological target: EIF3F (UniProt O00303)
# Method in brief: as §1
# [5] = biological target: EIF3H (UniProt O15372)
# Method in brief: as §1
# [6] = biological target: T3, FAM105A (UniProt Q9NUU6)
# T3 sequence (whole entry): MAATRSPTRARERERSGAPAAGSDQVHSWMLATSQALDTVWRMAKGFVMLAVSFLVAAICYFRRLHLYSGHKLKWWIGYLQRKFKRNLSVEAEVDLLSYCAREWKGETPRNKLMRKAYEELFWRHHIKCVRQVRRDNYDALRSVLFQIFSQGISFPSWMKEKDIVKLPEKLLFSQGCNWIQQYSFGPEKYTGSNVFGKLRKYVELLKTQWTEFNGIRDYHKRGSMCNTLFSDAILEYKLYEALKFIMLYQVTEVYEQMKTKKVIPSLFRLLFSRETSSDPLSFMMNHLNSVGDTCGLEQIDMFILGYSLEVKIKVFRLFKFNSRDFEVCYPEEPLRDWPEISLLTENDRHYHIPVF
# Method in brief: as §1
# [7] = biological target: OTUB1 (UniProt Q96FW1)
# Method in brief: as §1
# [8] = biological target: T4, OTUD4 (UniProt Q01804)
# T4 sequence (whole entry): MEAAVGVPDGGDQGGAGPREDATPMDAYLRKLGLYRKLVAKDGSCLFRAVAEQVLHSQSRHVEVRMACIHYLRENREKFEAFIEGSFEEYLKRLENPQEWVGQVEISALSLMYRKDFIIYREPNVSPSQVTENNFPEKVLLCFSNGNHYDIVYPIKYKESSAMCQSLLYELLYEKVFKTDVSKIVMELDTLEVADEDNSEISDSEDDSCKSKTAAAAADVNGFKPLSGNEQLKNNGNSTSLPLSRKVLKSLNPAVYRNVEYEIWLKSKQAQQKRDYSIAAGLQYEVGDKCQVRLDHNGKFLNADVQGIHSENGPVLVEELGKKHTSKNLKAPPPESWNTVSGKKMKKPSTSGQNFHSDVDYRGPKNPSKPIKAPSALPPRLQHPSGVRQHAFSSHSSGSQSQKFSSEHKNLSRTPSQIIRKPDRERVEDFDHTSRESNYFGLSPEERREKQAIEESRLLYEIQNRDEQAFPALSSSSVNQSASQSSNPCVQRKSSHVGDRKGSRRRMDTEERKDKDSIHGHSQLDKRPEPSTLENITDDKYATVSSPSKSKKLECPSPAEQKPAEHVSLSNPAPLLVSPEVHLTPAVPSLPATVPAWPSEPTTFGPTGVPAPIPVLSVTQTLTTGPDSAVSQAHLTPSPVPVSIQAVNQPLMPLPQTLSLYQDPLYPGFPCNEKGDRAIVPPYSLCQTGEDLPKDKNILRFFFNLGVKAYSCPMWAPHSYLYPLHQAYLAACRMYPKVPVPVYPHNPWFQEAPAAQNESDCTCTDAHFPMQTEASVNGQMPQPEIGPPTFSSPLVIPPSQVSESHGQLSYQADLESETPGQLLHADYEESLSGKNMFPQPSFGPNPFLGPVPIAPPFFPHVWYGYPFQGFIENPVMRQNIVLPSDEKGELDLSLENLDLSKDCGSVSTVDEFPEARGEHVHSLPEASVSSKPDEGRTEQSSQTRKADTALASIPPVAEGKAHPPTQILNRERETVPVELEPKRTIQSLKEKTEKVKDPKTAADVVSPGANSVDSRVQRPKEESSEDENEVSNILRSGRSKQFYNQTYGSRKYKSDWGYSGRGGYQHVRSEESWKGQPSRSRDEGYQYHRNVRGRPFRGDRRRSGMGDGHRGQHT
# Method in brief: as §1
# [9] = biological target: T5, OTUD5 (UniProt Q96G74)
# T5 sequence (whole entry): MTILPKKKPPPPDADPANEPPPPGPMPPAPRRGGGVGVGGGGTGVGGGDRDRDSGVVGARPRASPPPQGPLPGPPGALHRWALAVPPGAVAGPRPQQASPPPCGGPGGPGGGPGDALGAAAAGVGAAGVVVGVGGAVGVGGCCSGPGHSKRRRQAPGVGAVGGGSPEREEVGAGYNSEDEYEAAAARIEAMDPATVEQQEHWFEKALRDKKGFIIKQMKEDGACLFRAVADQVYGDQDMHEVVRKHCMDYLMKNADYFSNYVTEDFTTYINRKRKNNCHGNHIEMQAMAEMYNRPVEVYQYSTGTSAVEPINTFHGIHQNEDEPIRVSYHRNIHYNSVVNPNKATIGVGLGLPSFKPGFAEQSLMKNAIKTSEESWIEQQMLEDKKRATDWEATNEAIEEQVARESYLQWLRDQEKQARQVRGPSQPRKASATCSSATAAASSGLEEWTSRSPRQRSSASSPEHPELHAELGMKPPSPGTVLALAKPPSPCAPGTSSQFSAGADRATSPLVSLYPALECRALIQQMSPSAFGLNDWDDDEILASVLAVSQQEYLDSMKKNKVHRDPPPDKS
# Method in brief: as §1
# Sequence of OTUB1 (Q96FW1 whole entry): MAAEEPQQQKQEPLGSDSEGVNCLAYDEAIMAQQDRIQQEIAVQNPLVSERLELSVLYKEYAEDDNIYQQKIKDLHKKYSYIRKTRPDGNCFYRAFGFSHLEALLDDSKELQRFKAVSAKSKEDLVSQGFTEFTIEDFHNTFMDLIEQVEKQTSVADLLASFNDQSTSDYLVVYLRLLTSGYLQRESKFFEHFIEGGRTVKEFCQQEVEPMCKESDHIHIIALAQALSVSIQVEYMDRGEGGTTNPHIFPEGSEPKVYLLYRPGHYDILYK
# Sequence of ATXN3 (P54252 whole entry): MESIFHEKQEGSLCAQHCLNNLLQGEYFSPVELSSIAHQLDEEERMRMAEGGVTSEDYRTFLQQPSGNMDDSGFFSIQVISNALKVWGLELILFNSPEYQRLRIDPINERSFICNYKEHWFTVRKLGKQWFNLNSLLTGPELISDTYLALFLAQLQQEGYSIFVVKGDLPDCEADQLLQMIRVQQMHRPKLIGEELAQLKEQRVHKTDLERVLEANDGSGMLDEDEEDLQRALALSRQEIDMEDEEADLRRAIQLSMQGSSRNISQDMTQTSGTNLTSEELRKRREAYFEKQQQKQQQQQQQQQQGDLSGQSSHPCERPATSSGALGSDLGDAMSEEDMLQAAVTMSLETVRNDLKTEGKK
# Sequence of EIF3F (O00303 whole entry): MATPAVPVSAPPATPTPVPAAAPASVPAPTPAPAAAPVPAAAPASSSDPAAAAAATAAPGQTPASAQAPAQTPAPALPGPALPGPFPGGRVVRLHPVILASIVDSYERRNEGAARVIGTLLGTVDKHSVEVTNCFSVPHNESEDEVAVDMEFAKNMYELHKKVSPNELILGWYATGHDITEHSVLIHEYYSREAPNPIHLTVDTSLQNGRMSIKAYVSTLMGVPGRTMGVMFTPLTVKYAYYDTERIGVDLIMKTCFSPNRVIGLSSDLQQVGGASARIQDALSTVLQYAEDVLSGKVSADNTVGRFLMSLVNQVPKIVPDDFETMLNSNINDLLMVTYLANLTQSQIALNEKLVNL
# Sequence of EIF3H (O15372 whole entry): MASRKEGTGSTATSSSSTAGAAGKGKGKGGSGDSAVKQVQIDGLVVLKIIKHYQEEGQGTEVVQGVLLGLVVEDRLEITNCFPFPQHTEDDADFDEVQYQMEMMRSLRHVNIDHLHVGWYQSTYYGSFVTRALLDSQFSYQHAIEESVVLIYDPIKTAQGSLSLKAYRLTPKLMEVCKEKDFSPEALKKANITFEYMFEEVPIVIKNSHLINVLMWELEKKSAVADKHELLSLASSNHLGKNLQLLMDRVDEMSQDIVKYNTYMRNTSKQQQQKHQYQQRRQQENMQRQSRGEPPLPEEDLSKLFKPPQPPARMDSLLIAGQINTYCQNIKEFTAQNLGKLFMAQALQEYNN
smiles,measurement,setting,value
Cc1ccc(CC(CO)CNC(=O)CCl)cc1 (centres undefined),log2 ratio of Biotin-Ahx-Ub-VS probe labelling,[1],-0.289
same,log2 ratio of Biotin-Ahx-Ub-VS probe labelling,[2],-0.385
same,log2 ratio of Biotin-Ahx-Ub-VS probe labelling,[3],-3.74 (active)
same,log2 ratio of Biotin-Ahx-Ub-VS probe labelling,[4],0.0794
same,log2 ratio of Biotin-Ahx-Ub-VS probe labelling,[5],0.139
same,log2 ratio of Biotin-Ahx-Ub-VS probe labelling,[6],0.442
same,log2 ratio of Biotin-Ahx-Ub-VS probe labelling,[7],-0.0508
same,log2 ratio of Biotin-Ahx-Ub-VS probe labelling,[8],-0.858
same,log2 ratio of Biotin-Ahx-Ub-VS probe labelling,[9],-0.455
